This is one part of a sample in which hits are shown more often than they occur.
Pf Dd2 growth – qHTS Primary assay for Inhibitors of Plasmodium falciparum Dd2 growth in vitro | P. falciparum Dd2 growth, SYBR Green, 72 h | Potency, µM (highest dose often 28.9 µM), actives largely listed as inhibitors | 120,000 tested, 4.3% active; active means well fitted inhibition curve with a large enough effect; further: nearly all actives have a fitted effect of over 65% in size
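Infected erythrocytes (Dd2, 0.3% parasitemia, 2.5% hematocrit final) are added to compound in RPMI-1640/Albumax II medium, grown 72 h at 37C in low oxygen, then lysed with saponin/Triton-X containing SYBR Green and read by fluorescence.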
Numbers stand for hits; i = inactive; [ ] = remark or other dose.

SMILES | Pf Dd2 growth
Cn1cccc1C(=O)N1CCCC(C(=O)NCc2ccccc2)CCNC(=O)CC1 (configuration not stated) | i
Cc1cccc(OCCc2noc(C3CCN(C(=O)NC(C)(C)C)C3)n2)c1 (configuration not stated) | i
CCc1ccc(N(CC)C(=O)c2sc3nc4n(c(=O)c3c2C)CCCC4)cc1 | 11µM
C=CCn1cc2c3c(cccc31)[C@H](CC(C)C)N[C@H](C(=O)NCc1ccc(OC)cc1)C2 | i
COC(=O)N1CCC2(C1)OC(=O)Nc1cnccc12 (configuration not stated) | i
CCC(C)NC(=O)NCCc1noc(-c2cccnc2)n1 (configuration not stated) | i
CCOc1ccccc1C(=O)NC1CCN(c2cnn(CCOC)c(=O)c2)CC1 | i
CCC(Sc1nc2c(sc3ccccc32)c(=O)n1CCc1ccccc1)C(=O)N(CC)CC (configuration not stated) | i
COc1ccccc1C(=O)N1CCCc2nc(C)nc(-c3ccc(O)cc3)c2C1 | i
Cc1ccccc1-c1nccc2c(=O)cc(N(C)C3CCOCC3)oc12 | i
CN(C)C[C@H]1O[C@H](Cc2cc(-c3ccc(F)cc3)on2)CC[C@@H]1O | i
CCC(CC)NC(=O)CC1CCCN(c2cnn(CC)c(=O)c2)C1 (configuration not stated) | i
CN(Cc1cccc(-c2nn[nH]n2)c1)c1cc(C2CC(N)C2)ncn1 (configuration not stated) | i
COCc1cc(C[C@@H]2CC[C@H](O)[C@@H](CNCc3ccccc3)O2)no1 | i
CN1[C@@H](CCC(=O)NCc2cccs2)CNC(=O)[C@@H]2[C@H]1CCN2Cc1ccc(S(C)(=O)=O)cc1 | i
COc1ccc(NC(=O)c2c(NCc3sccc3C)sc3c2CCCCC3)c(OC)c1 | 13µM
COC[C@@H]1CN(Cc2cc(Cl)ccc2F)C[C@H]1C(N)=O | i
CCOC(=O)N1CCC(NC(=O)c2cnn(-c3ccc(OC)cc3)c2C2CCN(C(=O)OC(C)(C)C)CC2)CC1 | 8.91µM
COC[C@@H]1CN(C(=O)CCc2ccccc2OC)C[C@H]1c1nc(C)no1 | i
CCCCN1CCN(C(=O)c2cnc(-c3ccccc3)nc2-c2ccncc2)CC1 | i
CC(=O)N1CCN(C(=O)C[C@@H]2CCNC[C@@H]2Cc2cc(-c3ccccc3)on2)CC1 | i
Cc1ccc(NC(=O)CSc2nc3ccccc3c3nc(CCn4cncc4C)nn23)c(C)c1 | i
CC(C)CNC(=O)CN1CCOc2c(O)cc(-c3cccc(Cl)c3)cc2C1 | 10µM
Cc1cc(OCC(O)CN2CCN(c3cccc(Cl)c3)CC2)ccc1Cl (configuration not stated) | i
CC(=O)c1ccc(NC(=O)c2ccc3c(c2)N(Cc2cccc(Cl)c2)C(=O)c2ccccc2S3=O)cc1 (configuration not stated) | 11µM
SMILES | Pf Dd2 growth
Cc1[nH]c2ccccc2c1C1(O)C(=O)N(Cc2ccc(Cl)cc2)c2ccccc21 (configuration not stated) | i[5.79 µM]
Cc1ccc(Nc2c(-c3cccnc3)nc3ccc(Br)cn23)cc1 | i
COc1cccc(CNC(=O)N2CC(c3noc(-c4ccncc4)n3)C2)c1 | 8.9µM
O=C(CCc1ccccc1)N1CCC(c2noc(-c3cnccn3)n2)C1 (configuration not stated) | i[5.79 µM]
Clc1ccc(-c2cnc([C@@H]3COCCN3C3CCC3)[nH]2)cc1 | i
Cn1cncc1CNC(=O)c1cc(-c2ccc(F)cc2)cc2ncn(C)c12 | i
CCOC(=O)c1ccc(NC(=O)Cn2cc(C(=O)c3cccs3)c3ccccc32)cc1 | i
CC(C)C[C@@H]1N[C@H](C(=O)NCCOc2ccccc2)Cc2c[nH]c3cccc1c23 | 13µM
O=C(c1ccc2nc[nH]c2c1)N1CCC(CO)(CCCc2ccccc2)CC1 | i
CCc1ccc(NC(=O)Cn2c(=O)c(-c3noc(CC)n3)c3n(c2=O)CCCCC3)cc1 | i
CCN(Cc1cc(C)[nH]n1)CC1CCCN(CCc2cccc(OC)c2)C1 (configuration not stated) | i
Cc1cccc(OCC(=O)Nc2c(C(=O)Nc3ccc(F)cc3)oc3ccccc23)c1 | i
COc1cccc(C(=O)Nc2ccc(NC(=O)c3ccc(C(C)(C)C)cc3)cc2)c1 | i
COc1ccc(C(=O)NC(C(=O)NCC(C)C)C2CCN(C(=O)c3ccccc3C)CC2)cc1 (configuration not stated) | i
O=C(CN1CCCCCC1)NCC1Cn2cccc2C(=O)N1Cc1ccccc1 (configuration not stated) | 3.98µM
CC(CNc1nccc(C2(c3ccccc3Cl)CCNCC2)n1)CN(C)C (configuration not stated) | i
CCNC(=O)NCC1Cn2cccc2CN1C (configuration not stated) | i
CCN(CC)CCNC(=O)c1nn(-c2ccc(OC)c(Cl)c2)c(=O)c2c1c1ccccc1n2C | i
CN1CCC(Oc2ncccc2C(=O)O)CC1 | i
Cc1cccc(Cn2c(=O)n(Cc3ccccc3)c(=O)c3oc4ccccc4c32)c1 | i
Cc1cccc(OCC(=O)Nc2c(C(=O)N3CCN(c4ccccc4)CC3)oc3ccccc23)c1 | 11µM
O=C(NC(=O)c1cccc(F)c1)Nc1ccc(-c2cc(C(F)(F)F)nn2-c2ccccc2)cc1 | i
Fc1ccc(-c2ccc3ncc(Nc4ncccn4)n3n2)cc1 | i
Cc1ccc(NC(=O)CN2C(=O)NC3(CCCCC3)C2=O)c(C)c1 | i
Clc1ccc(-c2noc3ncnc(NCCCN4CCN(c5ccccc5)CC4)c23)cc1 | 11µM
SMILES | Pf Dd2 growth
COc1ccc(C2(C(=O)N3CCC(F)CC3)CCOCC2)cc1 | i
COc1cc(NC(=O)Cn2ccn3nc(-c4ccc(F)cc4)c(CO)c3c2=O)cc(OC)c1 | i
O=C(NC1CCN(c2cc(-c3ccc(F)cc3)[nH]n2)C1)c1ccccc1 (configuration not stated) | i
COc1cccc(-c2ccccc2NC(=O)C2CCN(Cc3cc(F)ccc3F)CC2)c1 | i
CC(C)c1ccc(NC(=O)C(Cc2ccccc2)n2cccc2)cc1 (configuration not stated) | i
CN1CCC(N(C(=O)NCCc2ccccc2)C2CCOCC2)CC1 | i
COc1ccc(C2(C(=O)N3CCC(CC(=O)NC4CC4)C3)CC2)cc1 (configuration not stated) | i
O=C(O)C[C@@H]1CCN(S(=O)(=O)c2ccccc2)C[C@@H]1CCN1CCN(c2cccc(C(F)(F)F)c2)CC1 | i
Cc1ccc(Cl)cc1N1CCN(C(=O)CCS(=O)(=O)c2cc(Br)cc3c2N(C(=O)C2CC2)CC3)CC1 | 10µM
O=C1NCN(Cc2ccc(Cl)cc2)C12CCN(Cc1ccccn1)CC2 | i
COc1ccc(CN2CCn3c(nnc3C3CCCNC3)C2)cc1 (configuration not stated) | i
COC1CCN(S(=O)(=O)N2C[C@H](c3ccc(C)o3)[C@@H](N)C2)CC1 | 11.2µM
O=C(C1CC(=O)N(c2n[nH]c3cccc(F)c23)C1)N1CCN(c2ccc(F)cc2)CC1 (configuration not stated) | i
CCN(Cc1ccccc1)C(=O)CCC[C@H]1NC[C@@H]2CC1CN(Cc1ccccc1)C2 | 13µM
CN(Cc1ccc(F)cc1)Cc1cncs1 | i
CCN(CC)C1CCN(C(=O)c2cc(OC)ccc2OC2CCN(C(=O)C3CC3)CC2)C1 (configuration not stated) | i
Cc1cc(C(=O)N2C[C@@H](COc3ccccc3)[C@H](C(N)=O)C2)n(C)n1 | i
O=C1NCCCc2[nH]c(-c3ccccc3-n3cccn3)nc21 | i
CCN(CC)C(=O)c1sc2c(c1C)c(=O)n(Cc1ccccc1)c(=O)n2Cc1c(C)cc(C)cc1C | 10µM
CN1C[C@H](NCc2ccc(F)cc2)CCC[C@@H](C(=O)NC2CC2)CC1=O | i
CCC1CCc2nc3sc(C(=O)Nc4ccc(F)c(Cl)c4)c(N)c3cc2C1 (configuration not stated) | i
CNC(=O)C1CN(c2ccc(OC)cc2)C(=O)N1 (configuration not stated) | i
COc1ccc(-c2nnc(SCC(=O)N3CCCCC3)o2)cc1 | i
COc1ccc(CNC(=O)[C@H]2CCC[C@H]2NC(=O)c2cnc(C)cn2)cc1 | i

Assay outcomes: PubChem, National Center for Advancing Translational Sciences (NCATS)
